# Sampled rows, rich in hits. Any-hit rate of the full collection: about 7.6%.
# CRE Fsk mod – modulators of forskolin-stimulated CRE signaling in CHO cells | CHO CRE-bla reporter (cAMP response element driving beta-lactamase), forskolin EC10, beta-lactamase ratio | 71,000 tested, 2.5% active | Potency, µM (series often up to 38.2 µM), for the others: at the top dose activity change, negative = inhibition, hits mostly activators; active = well fitted activation curve with a large enough effect in the signal ratio, with a control signal flat, not every such curve was filed as active; inconclusive = small, poorly fitted or top-dose-only effect, or effect the other way, or a change in a side signal; the % refers to the signal ratio; also: % of control where 0% means no effect
#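 CRE-bla CHO cells stimulated with EC10 NKH 477 (water-soluble forskolin) and compound titrations, 3 h at 37C; beta-lactamase read with CCF4 after 2 h at room temperature. Activity from 460/530 nm emission ratio, AC50 values for positive or negative modulation.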
# Tau filament bind – tau filament binding | P10636 | AID 596 | 71,000 tested, 2% active | Potency, µM (doses to about 57.1 µM), for inactives: at the highest dose activity change, negative = inhibition | recombinant tau filaments, thioflavin S fluorescence, 15 h; filaments grown with octadecylsulfate alongside compound;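 also: % is scaled to controls: 0 for no effect and ±100 for the full control effect; actives lower thioflavin S fluorescence by blocking filaments or displacing dye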
# Target sequence (P10636 whole entry, looked up): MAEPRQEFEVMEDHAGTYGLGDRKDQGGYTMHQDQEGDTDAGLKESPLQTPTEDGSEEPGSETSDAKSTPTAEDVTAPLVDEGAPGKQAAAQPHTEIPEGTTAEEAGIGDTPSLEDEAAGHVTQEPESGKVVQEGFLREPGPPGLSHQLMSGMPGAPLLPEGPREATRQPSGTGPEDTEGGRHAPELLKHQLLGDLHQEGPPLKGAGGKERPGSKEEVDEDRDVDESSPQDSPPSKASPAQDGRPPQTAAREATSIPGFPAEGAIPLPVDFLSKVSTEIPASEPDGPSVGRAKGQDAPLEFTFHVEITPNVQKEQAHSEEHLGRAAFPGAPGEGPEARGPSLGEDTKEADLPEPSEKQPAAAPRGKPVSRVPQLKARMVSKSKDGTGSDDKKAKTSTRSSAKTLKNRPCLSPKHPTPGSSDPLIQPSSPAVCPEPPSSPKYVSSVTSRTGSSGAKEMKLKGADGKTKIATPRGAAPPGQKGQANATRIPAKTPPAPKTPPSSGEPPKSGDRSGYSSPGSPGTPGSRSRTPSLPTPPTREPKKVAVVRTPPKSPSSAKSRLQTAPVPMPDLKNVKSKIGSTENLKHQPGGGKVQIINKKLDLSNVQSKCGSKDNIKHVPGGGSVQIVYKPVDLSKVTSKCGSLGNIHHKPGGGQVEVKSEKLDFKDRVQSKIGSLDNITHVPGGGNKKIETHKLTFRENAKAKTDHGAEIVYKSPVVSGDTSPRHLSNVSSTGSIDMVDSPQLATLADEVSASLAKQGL
#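 Thioflavine S fluorescence (ex 450, em 510 nm) reports filaments formed from 1 uM human tau plus 30 uM ODS over 15 h at 37 C (10 mM HEPES pH 7.4, 100 mM NaCl, 5 mM DTT); compounds displacing dye or blocking filaments lower signal.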
# ERK AVP block – vasopressin-driven ERK pathway inhibition; HEK293-V1b, vasopressin-stimulated pERK AlphaScreen; Potency, µM (titrated, usually from 57.5 µM), for inactives: at the highest dose activity, negative = inhibition, actives largely listed as inhibitors; 72,000 tested, 0.99% active; also: % is scaled to controls: 0 for no effect and ±100 for the full control effect; nearly all actives have a fitted effect of over 55% in size
#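 HEK293 cells stably expressing V1b receptor, preincubated 30 min at 37 °C with compound, then stimulated 5 min with 25 nM vasopressin. Phospho-ERK by AlphaScreen SureFire after 5 h RT; normalized to DMSO and vasopressin; AC50 by Hill fit.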
# HEK293 cAMP ctrl – raises cAMP in parental HEK293 cells, TSHR agonist counter-screen. parental HEK293 CNG cAMP sensor, membrane potential fluorescence. Potency, µM (doses to about 57.1 µM), inactives show at the highest dose activation, actives largely listed as activators. 73,000 tested, 2.5% active. AID 938; also: % of control where 0% means no effect; nearly all actives have a fitted effect of over 55% in size
#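 Parental HEK 293 cells stably expressing a modified CNG channel (no TSHR) report cAMP rise as membrane depolarization. Membrane potential dye with 100 uM RO 20-1724 was loaded for 60 min at room temperature, then compound added for 30 min; fluorescence read at 590 nm.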
# TSHR agonist – activates the human thyroid stimulating hormone receptor | AID 926 | Potency, µM (titrated, usually from 57.1 µM), without a hit: at the top dose activation, most hits filed as activators | HEK293-CNG-TSHR cells (CNG channel as cAMP sensor), membrane potential dye, cAMP | 73,000 tested, 0.48% active | P16473; active = well fitted activation curve with a large enough effect in the main read-out, with a control signal flat, not every such curve was filed as active; inconclusive = small, poorly fitted or top-dose-only effect, or a change in a side signal; inactive = no such curve, though single readings can be large or run the other way; % of control where 0% means no effect;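 also: the control signal comes from parental cells without the receptor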
#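 HEK 293 cells stably expressing TSHR and a modified CNG channel, with CNG-only parental cells as counterscreen, were preloaded 60 min at room temperature with membrane potential dye containing 100 uM RO 20-1724. Compound exposure was 30 min, and depolarization was read as fluorescence at 590 nm.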
# Numbers without * were called inactive; ? = inconclusive; nt = no result shown; [ ] = remark or other dose. Unless noted, calls follow the shape of the dose curve; as a rule, active = well fitted curve in the direction sought with a large enough effect; inconclusive = small, poorly fitted or top-dose-only effect, or another doubt; inactive = no such curve, though single readings can be large; an effect the other way counts as inactive or inconclusive. Potency is read from the fitted curve at half-maximal effect.
SMILES,CRE Fsk mod,Tau filament bind,ERK AVP block,HEK293 cAMP ctrl,TSHR agonist
CCCCNC(=O)c1cc2c(=O)n3cccc(C)c3nc2n(Cc2ccccc2)c1=N,2.51µM*,0.2µM*,2.7%,-77.6%,?
CN(C)c1ccc(NC(=O)c2ccc(COc3cccc(Cl)c3)o2)cc1,-21.2%,7.94µM*,?,-0.2%,-28.0%
COC(=O)c1ccc(Cn2cnc3c(cnn3-c3ccc(F)cc3)c2=O)o1,?,-1.4%,-12.6%,?,?
CC(=O)C1=C(C)NC(SCC(=O)c2ccccc2)=C(C#N)C1CC(C)C (stereo not given),10.0%,22.4%,63.9%,3.1%,10µM*
c1ccc(-c2nc(NC3CC3)nc(-n3ccnc3)n2)cc1,0.501µM*,3.8%,-14.9%,19.0%,nt
CCCC1(c2ccccc2)NC(=O)N(CC(=O)c2[nH]c(C)c(C(=O)OCC)c2C)C1=O (stereo not given),10µM*,13.1%,4.6%,-36.9%,?
C=C/C(=C\C)C[C@@H](CC(=O)N[C@@H](CCC(=O)O)CC(=O)O)NC(=O)[C@@H]1CNCC[C@H]1NC(=O)C[C@@H](NC(=O)C[C@H](Cc1ccccc1)NC(=O)[C@@H]1CCCC[C@H]1N)C(C)C,-13.6%,-3.8%,nt,-3.0%,4.8%
COc1ccc(-c2nc3cnc(N(C)C)nc3n(CCC#N)c2=O)cc1,0.398µM*,456.9%,-13.6%,5.1%,-5.9%
COc1ccc(-c2noc(-c3cc(C)cc(C)c3)n2)cc1OC,?,252.1%,-6.0%,1.6%,3.1%
CN(C)C(=O)[C@H]1C[C@@H]1[C@H](NC(=O)OCc1ccccc1)c1ccccc1,-17.4%,4.1%,3.2%,?,?
Cc1cc(C)n2nc(C(=O)Nc3ccccc3N3CCOCC3)nc2n1,?,9.0%,8.4%,-1.1%,1.1%
O=C(Nc1cccc(F)c1)N1CC2(CCN(C(=O)c3ccncc3)CC2)C1,-0.9%,-6.7%,6.5%,9.7%,24.6%
Cc1nn(-c2ccccn2)c2nc(-c3cccs3)cc(C(=O)N3CCOCC3)c12,3.16µM*,-7.0%,-25.6%,15.3%,3.16µM*
C/C=C/COC(=O)c1[nH]c2c(c1C)C(=O)CC(c1ccc(N(C)C)cc1)C2 (stereo not given),12.9%,78.6%,?,11.4%,12.2%
O=C(NC1CCCC1)C(c1cccs1)N(Cc1ccco1)C(=O)Cn1nnc(-c2cccs2)n1 (stereo not given),2.3%,18.8%,-12.4%,20µM*,?
C=C(CO)[C@H]1Cc2c(ccc3c(=O)c4c(oc23)COc2cc(OC)c(OC)cc2-4)O1,?,31.6µM*,nt,-3.5%,-9.0%
COc1cc(C2CC(=O)c3c([nH]c(C(=O)OCCOC(C)C)c3C)C2)cc(OC)c1OC (stereo not given),-14.6%,13.8%,3.98µM*,?,?
COc1ccc(C(C(=O)NC2CCCC2)N(CCN(C)C)C(=O)c2snc(C(N)=O)c2N)cc1 (stereo not given),?,5.3%,-15.0%,19.4%,6.1%
O=C(c1ccco1)N1CCC2(CC1)CCN(C(c1ccccc1)c1ccccc1)CC2,-12.3%,21.5%,?,6.7%,0.4%
COC(=O)[C@@]1(Cc2ccccc2)[C@H]2c3cc(C(=O)N(C)C)n(Cc4ccccn4)c3C[C@H]2CN1C(=O)c1ccccc1,-14.3%,1.7%,-15.4%,?,?
O=C(CN1CCN(S(=O)(=O)c2ccc(Br)cc2)CC1)Nc1ccccc1F,nt,nt,nt,31.6µM*,?
Cc1ccc(Cn2c(N3CCCCCC3)nc3c2c(=O)[nH]c(=O)n3C)cc1,?,14.7%,15.8µM*,?,?
CC(C)(Oc1ccc(-c2ccco2)cc1)C(=O)O,2.8%,7.6%,-8.1%,?,?
O=C(NCCc1ccccc1)C1CCCN(S(=O)(=O)c2cccc3nonc23)C1 (stereo not given),-7.0%,27.9%,2.1%,10.3%,2.2%[11.4 µM]
CCN(C#N)c1nc(NC(C)C)nc(NC(C)C)n1,-8.2%,-0.2%,16.5%,8.5%,8.1%
SMILES,CRE Fsk mod,Tau filament bind,ERK AVP block,HEK293 cAMP ctrl,TSHR agonist
COCc1cc(C)nc(SCC(=O)Nc2cccc3cccnc23)c1C#N,10µM*,250.3%,nt,11.8%,6.1%
O=C(NC1CCCC1)C(c1ccsc1)N(Cc1ccco1)C(=O)Cc1cccs1 (stereo not given),-9.4%,15.8µM*,?,-14.2%,-22.6%
Cc1noc(C)c1CSc1nc2ccccc2nc1NS(=O)(=O)c1ccc(Cl)cc1,?,6.4%,-1.3%,1.0%,13.4%
Cc1cc(C)n(-c2ncc(-c3ccccc3)nn2)n1,?,25.1µM*,nt,-4.1%,-4.3%
CCCCn1c(=O)[nH]c(=O)c2c1nc(CN1C(=O)c3ccccc3S1(=O)=O)n2CCC,10µM*,7.3%,25.6%,13.6%,12.9%
COc1ncc2nc(-c3ccc(F)cc3)c(=O)n(C3CC3)c2n1,3.4%,-5.5%,-21.9%,?,?
O=C(C1CC1c1ccccc1)N1CCN(c2cccc(Cl)c2)CC1 (stereo not given),-1.8%,-5.6%,9.7%,31.6µM*,?
CCOC(=O)c1c(C)nc2sccn12,12.6µM*,-3.4%,?,4.6%,2.5%
COc1ccc2c(c1)c(=O)c(Br)c(C)n2Cc1ccccc1,?,92.5%,59.4%,31.6µM*,?
O=C(Nc1ccccc1C(=O)NC(Cc1c[nH]c2ccccc12)C(=O)O)c1ccco1 (stereo not given),-6.6%,2.0%,-13.1%,13.2%,-0.3%
COC(=O)c1c(NC(=O)c2ccco2)sc(C)c1C,10µM*,75.8%,-2.3%,26.2%,nt
C=CCOC(=O)C(C(C)=O)C(NC(=O)OC)c1ccc(F)cc1 (stereo not given),nt,nt,13.3%[11.5 µM],9.3%[11.4 µM],1.8%[11.4 µM]
O=C(Nc1nc(-c2ccc(S(=O)(=O)N3CCCC3)cc2)cs1)c1ccco1,?,76.3%,?,?,?
